Assay outcomes: PubChem BioAssay, National Center for Advancing Translational Sciences (NCATS)
Tau fluor cs = counter-screen for tau fibril formation inhibitors; tau K18 P301L Alexa594 fluorescence, heparin fibrillization; Potency, µM (titrated, usually from 57.7 µM); 0.93% of 280,000 active; also: nearly all actives have a fitted effect of over 55% in size
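Human K18 P301L tau (15 uM unlabeled plus 0.24 uM Alexa 594-labeled, final) in 100 mM sodium acetate pH 7 was mixed with compound and 20 uM heparin and incubated 6 hr at 37 C.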
Tau fibril FP = blocks human tau fibril formation measured by polarization; P10636; K18 P301L tau heparin fibrillization, Alexa594 FP, 6 h; Potency, µM (highest dose often 57.7 µM), hits mostly inhibitors; 0.39% of 280,000 active; also: nearly all actives have a fitted effect of over 55% in size
Target sequence (P10636 561-689 P618L limits assumed): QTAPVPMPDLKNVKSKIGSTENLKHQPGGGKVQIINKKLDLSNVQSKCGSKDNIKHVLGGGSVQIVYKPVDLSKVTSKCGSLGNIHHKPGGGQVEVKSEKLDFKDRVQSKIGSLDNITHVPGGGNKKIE
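FP of Alexa 594-tau after heparin (20 uM) induction. Substrate: human K18 P301L, 15 uM unlabeled, 0.24 uM labeled. Buffer 100 mM sodium acetate pH 7. 6 hr, 37 C.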
Gal4-VP16 FLuc = counter-screen for ROR gamma inhibitors: Gal4-VP16 reporter. Potency, µM (highest dose often 53.6 µM), hits mostly inhibitors. AID 2546. 3.5% of 310,000 active. Drosophila S2 Gal4-VP16 UAS-luciferase, luminescence, 20 h;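 also: Gal4-VP16 expression switched on by copper sulfate through the metallothionein promoter; nearly all actives have a fitted effect of over 50% in size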
Tau fibril ThT = inhibitors of human tau fibril formation, thioflavin T binding | 2.1% of 270,000 active | AID 1460 | recombinant tau K18 P301L (four-repeat tau fragment), heparin-induced fibrillization, ThT fluorescence | Potency, µM (top dose mostly 57.4 µM), actives largely listed as inhibitors | P10636; also: nearly all actives have a fitted effect of over 55% in size
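Tau K18 P301L fragment (15 uM unlabeled plus 0.24 uM Alexa 594-labeled) in 100 mM sodium acetate pH 7 with compound, fibrillization induced by 20 uM heparin for 6 hr at 37 C. Thioflavin T (30 uM) added, fluorescence read after 1 hr (ex 450, em 510 nm).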
RORgamma inh = blocks mouse ROR gamma transcriptional activity | 5.4% of 310,000 active | P51450 | AID 2551 | Potency, µM (top dose mostly 53.6 µM), most hits filed as inhibitors | Drosophila S2 Gal4-RORgamma UAS-luciferase reporter, 20 h; also: nearly all actives have a fitted effect of over 60% in size
Target sequence (P51450 whole entry, looked up, the tested form may be a part): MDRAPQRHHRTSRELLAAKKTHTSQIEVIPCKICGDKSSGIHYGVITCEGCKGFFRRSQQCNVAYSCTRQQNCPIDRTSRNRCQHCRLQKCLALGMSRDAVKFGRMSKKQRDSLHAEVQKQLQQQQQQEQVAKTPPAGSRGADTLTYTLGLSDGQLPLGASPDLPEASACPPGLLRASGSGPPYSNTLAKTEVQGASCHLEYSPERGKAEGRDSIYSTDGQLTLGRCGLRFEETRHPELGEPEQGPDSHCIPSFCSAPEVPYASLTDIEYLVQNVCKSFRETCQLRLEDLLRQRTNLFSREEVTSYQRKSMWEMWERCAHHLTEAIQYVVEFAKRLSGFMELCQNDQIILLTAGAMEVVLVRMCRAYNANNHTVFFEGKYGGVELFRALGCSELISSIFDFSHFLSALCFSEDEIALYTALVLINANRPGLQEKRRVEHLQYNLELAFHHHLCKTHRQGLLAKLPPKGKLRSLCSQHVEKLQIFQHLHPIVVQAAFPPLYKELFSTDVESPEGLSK
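Using a luciferase readout, inhibitors were identified by reduced reporter activity in Drosophila cells coexpressing a copper-inducible Gal4–ROR gamma fusion and UAS-driven Photinus luciferase, incubated 20 hr after 700 uM copper sulfate.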
Hits are given with their value; 0 = inactive; ? = inconclusive; - = not tested or not shown; [ ] = another dose, or the depositor's remark. The list is not random: actives were taken first. Their share in the collection is about 7.3%. Calls follow the shape of the dose curve; as a rule, active = well fitted curve in the direction sought with a large enough effect; inconclusive = small, poorly fitted or top-dose-only effect, or another doubt; inactive = no such curve, though single readings can be large; an effect the other way counts as inactive or inconclusive.

SMILES | Tau fluor cs | Tau fibril FP | Gal4-VP16 FLuc | Tau fibril ThT | RORgamma inh
CN(C)C(=O)c1ccc(-c2cc(NCc3ccccc3)ncn2)cc1 | - | - | 0 | - | 0
COCCN=C1NN=C(c2ccc(C)c([N+](=O)[O-])c2)CS1 | 0 | 0 | 0 | ? | 12.6µM
CC(C)c1c(O)ccc2c1CCC1[C@@](C)(C=O)CCC[C@@]21C (some centres not stated) | ? | 0 | ? | 0 | 0
ClCc1csc(N/N=C/c2cccs2)n1 | ? | ? | 0 | 17.8µM | 0
O=C(O)C(=O)/C(=C\c1ccc([N+](=O)[O-])cc1)c1ccc2ccccc2n1 | 0 | 0 | 0 | 16µM | 0
Cc1nn(-c2ccccc2)c(Cl)c1C(=O)Nc1nnc(C2CCCC2)s1 | 0 | 0 | ? | ? | 7.9µM
Cc1ccc(C(C)C)c(OCc2ccc(C(=O)N/N=C/c3ccc(O)c(O)c3)cc2)c1 | 0 | 0 | 35µM | 0 | ?
Fc1cccc(NC(=S)N2CCCC2)c1 | 0 | 0 | ? | 0 | 0
Cc1ccc(Nc2ccc(N3CCN(C(=O)c4cccc([N+](=O)[O-])c4)CC3)nn2)cc1 | ? | 0 | - | ? | -
COc1ccccc1-c1cc(C(F)(F)F)nc(S(=O)(=O)CCCC(=O)N2CCCCC2C)n1 (configuration not stated) | 0 | 0 | 16µM | 0 | 11µM
CC(C)(C)c1cnnn1-c1ccc(/C=N/Nc2ccc([N+](=O)[O-])cc2)cc1 | ? | ? | 0 | ? | ?
COc1cccc(CN(C(=O)c2oc3ccccc3c2C)C2CCS(=O)(=O)C2)c1 (configuration not stated) | 0 | 0 | - | 0 | -
c1ccc(-c2nc(-c3ccncc3)no2)cc1 | 0 | 0 | 0 | 0 | 0
CCC(=O)NC(=S)Nc1cccc(NC(=O)c2ccccc2)c1 | 0 | 0 | ? | 0 | 5µM
O=c1c(S(=O)(=O)c2ccccc2)cn(Cc2ccc(F)cc2)c2cc(N3CCCC3)c(F)cc12 | 0 | 0 | - | 0 | -
COc1ccc(-c2csc(NC(=S)NC(=O)c3ccco3)n2)cc1Br | - | - | ? | - | 7.94µM
C/C(=N\N=C(N)N)c1ccc(Cl)cc1Cl | 0 | 0 | 0 | 0 | 0
CCn1nnnc1NC(=O)c1cccc(OC)c1 | 0 | 0 | 0 | 0 | 0
COC(=O)c1cccc(NC(=S)NCCC2=CCCCC2)c1 | ? | ? | ? | 0 | 3.2µM
C=C1CCC[C@]2(C)C[C@H]3OC(=O)[C@H](CNCCc4ccccc4OC)C3CC12 (some centres not stated) | 0 | 0 | ? | 0 | ?
CCOc1ccc(-c2cc(-c3nc(-c4ccc(C)cc4)no3)[nH]n2)cc1 | 0 | ? | - | 0 | -
CC(C)Cc1cc(C(=O)Nc2ccccc2)c2ccccc2n1 | - | - | 0 | - | 0
O=C(Oc1ccc(Cl)c2cccnc12)N1CCCCC1 | 0 | 0 | 0 | 0 | 0
O=C(c1ccc(Cl)cc1)n1nc(-c2ccccc2)nc1NCc1ccco1 | 0 | ? | - | 0 | -
COc1ccc(-c2cc(-c3cc(C)ccc3O)[nH]n2)cc1 | 16µM[quencher] | ? | ? | ? | 4µM
SMILES | Tau fluor cs | Tau fibril FP | Gal4-VP16 FLuc | Tau fibril ThT | RORgamma inh
CSc1nn(Cc2cccc(F)c2)c(N(C(C)=O)C(C)=O)c1S(=O)(=O)c1ccccc1 | 0 | ? | - | ? | -
Cc1cc(C(=O)O)ccc1-c1ccc(/C=C2\NC(=O)N(Cc3ccccc3Cl)C2=O)o1 | 0 | 0 | 0 | 0 | 0
CC(=O)c1c(C)[nH]c(C(=O)Nc2ccc(C)cn2)c1C | 0 | 0 | ? | 0 | 2µM
Cc1ccc(C(=O)NNC(=S)Nc2cccc(Cl)c2Cl)cc1[N+](=O)[O-] | ? | 0 | ? | 25µM | 0
O=C(Nc1ccc(-c2csc(Nc3ccccc3)n2)cc1)c1cc([N+](=O)[O-])cc(C(F)(F)F)c1 | 4µM[quencher] | 0 | 0 | 3.5µM | ?
COc1ccc(-c2noc(CCC(=O)O)n2)cc1 | 0 | 0 | ? | 0 | ?
O=C(CCn1nnnc1CN1CCOCC1)N1CCC(c2cccc(Cl)c2)C1 (configuration not stated) | - | - | 0 | - | 0
CNc1nc(C23CC4CC(CC(C4)C2)C3)cs1 | 0 | 0 | 0 | 0 | 10µM
COc1ccccc1/C=C/C=N/n1c(COc2ccccc2)n[nH]c1=S | 0 | ? | 0 | 0 | 3.5µM
CCCOc1cccc(-c2cc(-c3n[nH]c(=S)n3CC)c3ccccc3n2)c1 | ? | 0 | 0 | 0 | 1.3µM
CCC(=O)Nc1ccccc1C(=O)OCC(=O)c1ccc2ccccc2c1 | 0 | 0 | 0 | ? | ?
COc1ccc(-c2csc(Nc3ccc(C)cn3)n2)cc1OC | ? | 0 | 0 | 13µM | 0
O=C(CS(=O)(=O)c1ccccc1)c1ccc2c(c1)OCCO2 | 0 | 0 | ? | 0 | ?
COc1ccc2nc(NC(=O)CN(c3ccc(C)cc3)S(=O)(=O)c3c(C)nn(C)c3C)sc2c1 | ? | 0 | 18µM | 0 | 0
C/C(=N/NC(=O)c1ccccc1O)c1ccc(N2C(=O)C3CCCCC3C2=O)cc1 (configuration not stated) | 0 | 0 | ? | ? | 13µM
CNC(=S)NCCC(c1ccccc1)c1ccccc1 | 0 | 0 | ? | 0 | 7.1µM
Cc1cc(C)n(-c2nc(NCc3cccnc3)c3c4c(sc3n2)COC(C)(C)C4)n1 | 0 | 0 | 6.3µM | 0 | 4µM
FC(F)(F)c1ccc(C2[C@H]3CN(CC4CCCCC4)[C@H](c4ccccc4)C34CC2(c2ccccc2)C4)cc1 (some centres not stated) | 0 | 0 | 0 | 0 | 0
CNC(=O)Nc1cccc(-c2cc(-c3c(Cl)cccc3Cl)no2)c1 | ? | 22µM | ? | 0 | ?
S=C(Nc1cccc(Cl)c1)N(CCCN1CCCC1)Cc1cccn1Cc1ccc(Cl)cc1 | ? | 0 | ? | ? | 18µM
CC1(C)CC(=O)c2c(oc3cc4c(cc23)OCO4)C1 | 0 | 0 | 0 | 0 | ?
O=C(NCc1ccco1)c1nn2c(C(F)(F)F)cc(-c3cccs3)nc2c1Br | 0 | ? | 0 | 14µM | 0
Cc1ccc2c(c1)c1ccc3c(c1n2C)C(=O)C=CC3=O | 0.891µM[quencher] | ? | 11.2µM | - | 11.2µM
COc1cc(C(CC(=O)NCc2ccc(F)cc2)N2Cc3ccccc3C2=O)cc(OC)c1OC (configuration not stated) | 0 | 0 | - | 0 | -
CCOC(=O)N1CCN(C(=O)CCCn2c(=S)[nH]c3ccccc3c2=O)CC1 | 0 | 0 | 0 | 0 | 0
SMILES | Tau fluor cs | Tau fibril FP | Gal4-VP16 FLuc | Tau fibril ThT | RORgamma inh
C=CCc1cccc2cc(C(=O)N3CCN(C(=O)c4ccccc4)CC3)c(=O)oc12 | - | - | 0 | - | 0
CCCn1nnc(NC(=O)c2ccc(-c3cccc(Cl)c3)o2)n1 | 0 | 0 | 0 | 0 | 0
COc1ccc(C)cc1-n1nnnc1SC/C(O)=C(\C#N)c1nc2ccccc2[nH]1 | ? | 0 | ? | ? | 12.6µM
O=C(CN1C(=O)C2(SCC(=O)N2c2ccc(F)cc2)c2ccccc21)NCCc1ccccc1 (configuration not stated) | 0 | 0 | - | 0 | -
CC(N=Cc1cccc(O)c1O)c1ccccc1 (configuration not stated) | ? | ? | 0 | 5µM | 0
Cc1ccc(-n2[nH]c(C)c(/C=N/c3ccccn3)c2=O)cc1 | 0 | 0 | 0 | 0 | 0
